# Mcl1 Noxa PPI: Mcl-1/Noxa binding inhibitors, primary screen, biochemical, TR-FRET, 1536-well; inhibition, % at 21.7 µM; Induced myeloid leukemia cell differentiation protein Mcl-1 (Homo sapiens), Q07820; TR-FRET Mcl-1/Noxa peptide binding, 2 h; 1.5% of 220,000 active;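 active means compounds that cut the protein-peptide binding signal by more than 50% relative to plate controls in a single-dose test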;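 further: His-tagged Mcl-1 with rhodamine Noxa BH3 peptide and terbium anti-His antibody; 0% = Mcl-1 plus Noxa peptide wells and 100% = peptide-only wells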
# Target sequence (Q07820 whole entry, looked up): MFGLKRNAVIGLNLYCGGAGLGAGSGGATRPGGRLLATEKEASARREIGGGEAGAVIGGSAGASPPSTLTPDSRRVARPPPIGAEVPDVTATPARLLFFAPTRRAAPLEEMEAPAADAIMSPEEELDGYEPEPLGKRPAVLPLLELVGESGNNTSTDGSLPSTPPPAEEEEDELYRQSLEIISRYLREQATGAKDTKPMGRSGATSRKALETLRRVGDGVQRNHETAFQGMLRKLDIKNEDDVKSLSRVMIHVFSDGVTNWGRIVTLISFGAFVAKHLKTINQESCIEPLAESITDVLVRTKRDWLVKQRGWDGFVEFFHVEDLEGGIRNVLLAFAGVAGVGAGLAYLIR
# Mcl1-Bid inh: Mcl-1/Bid binding inhibitors, primary screen, biochemical, TR-FRET, 1536-well; Induced myeloid leukemia cell differentiation protein Mcl-1 (Homo sapiens), Q07820; TR-FRET Mcl-1/Bid-Dy647 peptide binding; inhibition, % at 21.7 µM; 0.97% of 220,000 active; AID 1021, 2008;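 active means compounds that cut the binding signal by more than half at the single screening dose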;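 further: His-tagged Mcl-1 with europium anti-His antibody binding Bid BH3 peptide; 0% = Mcl-1 plus peptide wells and 100% = peptide-only wells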
# MCL1-BIM inh: inhibitors of MCL1 binding to BIM-BH3, primary screen, biochemical, fluorescence polarization | GST-MCL1 / FITC-Bim-BH3 fluorescence polarization | inhibition, % at 10.9 µM | 0.68% of 320,000 active | AID 2057, 2009;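 active means inhibition above the mean inhibition of all tested compounds plus 3 SD, set per campaign, cut at about 40% in these data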;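 further: 0% = DMSO wells and 100% = unlabeled Bim-BH3 peptide control; higher means more loss of mP so more displacement of Bim peptide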
# Bim-Mcl-1: inhibitors of Bim peptide binding to Mcl-1, primary screen, biochemical, bead-based flow cytometry, multiplex; Induced myeloid leukemia cell differentiation protein Mcl-1 (Homo sapiens), Q07820; Bim peptide-Mcl-1 binding; inhibition, % at 10 µM; 0.1% of 190,000 active; AID 1009, 2008; in the data active means inhibition above about 40%;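 further: 0% = no compound tracer wells and 100% = peptide blocker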
# 14-3-3 Bad PPI: inhibitors of 14-3-3 zeta/Bad binding, primary screen, biochemical, TR-FRET, bovine 14-3-3 zeta; inhibition, % at 21.7 µM; 0.71% of 220,000 active; AID 781, 2007; TR-FRET 14-3-3zeta/Dy647-pBad peptide displacement, 1 h;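 active means inhibition above about 70%, limit read from the data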;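 further: 0% = full 14-3-3 plus peptide FRET controls and 100% = background without 14-3-3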
# Target sequence (P63103 whole entry, looked up): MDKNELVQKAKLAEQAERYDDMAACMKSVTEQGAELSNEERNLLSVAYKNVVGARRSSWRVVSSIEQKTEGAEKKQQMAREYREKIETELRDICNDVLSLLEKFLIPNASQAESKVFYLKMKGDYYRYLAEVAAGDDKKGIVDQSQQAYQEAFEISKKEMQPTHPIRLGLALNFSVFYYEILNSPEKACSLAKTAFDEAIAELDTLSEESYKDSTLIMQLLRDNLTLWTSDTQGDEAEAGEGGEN
# Numbers without * were called inactive; . = no result given; [ ] = remark or other dose. A selection: hits, their analogues and other compounds. The true share with any hit is near 2.5%.
SMILES,Mcl1 Noxa PPI,Mcl1-Bid inh,MCL1-BIM inh,Bim-Mcl-1,14-3-3 Bad PPI
COc1ccc(Cl)c(N2CCN(CCCNC(=O)Nc3ccc(C)cc3)CC2)c1,75*,4,6,0,-4
CC(C)(C)N=C1NN=C(c2ccc(Cl)cc2)CS1,5,-33,-11,.,-1
C/C(=N\NC(=O)c1cccc(N/N=C(\C)c2cc(O)ccc2O)c1)c1cc(O)ccc1O,100*,-6,23,5,-8
O=C1c2ccccc2C(=O)N1Cc1nc2ccccc2o1,10,-6,-6,-4,4
CCCNc1nc2ccccc2c(=O)[nH]1,2,-29,2,-2,-19
CC(C)(C)N=C1NN=C(c2cc3ccccc3o2)CS1,71*,-11,15,-4,-7
O=C(Nc1cccc(S(=O)(=O)N2CCOCC2)c1)c1ccc2ccccc2n1,24,33,-4,.,4
N=c1c[n+](N2CCOCC2)[n-]o1,7,56*,0,0,6
Cc1ccc2oc(-c3ccc(C)c(NC(=S)NC(=O)c4cccs4)c3)nc2c1,38,53*,7,-4,23
COc1ccc(S(=O)(=O)Nc2cc(Sc3ncn[nH]3)c(O)c3ccccc23)cc1,91*,45,.,0,87*[fluorescence artefact?]
COc1ccc(CN(C)S(=O)(=O)c2nnc(NC(=O)c3cccc(OC)c3)s2)cc1,.,.,7,.,.
COC(=O)c1c(C)[nH]c(C)c1C(C)=O,5,71*,-2,.,-13
CC1=C(C(=O)OCc2ccccc2)C(/C=C/c2ccccc2)NC(=S)N1 (stereo not given),6,54*,1,-5,-8
Cc1ccccc1C(=O)Nc1nc(-c2cccnc2)cs1,75*,18,10,.,14
COc1ccc(NC(=S)NNc2ccc(S(=O)(=O)Nc3ccccc3C(=O)O)cc2[N+](=O)[O-])cc1,88*,73*,38,.,14
O=C(O)C1Nc2c(O)cccc2C2C=CCC12 (stereo not given),115*,86*,90*,-2,83*[fluorescence artefact?]
COCCN(C(=O)COC(=O)CNC(=O)c1cccs1)c1c(N)n(Cc2ccccc2)c(=O)[nH]c1=O,.,.,-19,.,.
N#Cc1c(-c2ccc(F)cc2)cc(-c2cccnc2)nc1N,-122,7,4,-2,-35
CN1CCCN(Cc2ccccc2C(F)(F)F)CC1,10,31,1,-4,81*
NNc1nc(N)c2c(n1)-c1ccccc1CC21CCCC1,-64,-64,-3,-2,82*[fluorescence artefact?]
O=C(N/N=C\c1cccnc1)C1c2ccccc2Oc2ccccc21,9,-3,-1,1,-8
N=C1S/C(=C\c2ccc(-c3ccccc3C(=O)O)o2)C(=O)N1c1ccc2c(c1)OCO2,60*,0,.,3,70
Cc1ccc(S(=O)(=O)Nc2ccc(Nc3ccccc3)cc2)cc1,.,.,3,.,.
CC12CCC(C(=O)NCc3ccc(Cl)cc3)(OC1=O)C2(C)C (stereo not given),5,-4,-8,1,-9
Oc1ccc(Br)cc1C=Nc1cccn2cc(-c3ccccc3)nc12,9,-55,11,0,-6
SMILES,Mcl1 Noxa PPI,Mcl1-Bid inh,MCL1-BIM inh,Bim-Mcl-1,14-3-3 Bad PPI
COc1ccccc1CNCc1cc(Br)ccc1OC,21,7,0,0,15
COc1cccc(/C(C#N)=C/c2c(-c3ccc(Cl)cc3)nc3c(C)cccn23)c1,-7,-26,-1,0,71*
CCOC(=O)N1CCN(c2nc3ccc(C(=O)c4ccccc4)cc3n3cnnc23)CC1,6,2,3,.,4
Cc1cc(N)n(-c2ccc3ccccc3c2)n1,-9,96*,7,0,9
CCCCN1CC(O)=C(c2nc(-c3ccc(Cl)cc3)cs2)C1=N,64*,47,1,5,45
Cc1ccc(S(=O)(=O)CCSc2cccc(C(=O)Nc3ccccc3C(=O)O)c2)cc1,68*,-10,22,-1,7
Oc1nc(Nc2ccc(F)cc2)sc1/C=C1\C=Nc2ccccc21,102*,32,-11,.,7
CCOc1ccc(N2C(=O)c3cccnc3C2Nc2ccc(F)cc2)cc1 (stereo not given),19,84*,7,0,-6
CSc1cccc(NC(=O)CN(C)S(=O)(=O)c2ccccc2)c1,-18,72*,11,0,-9
COC(=O)c1ccc2c(c1O)C(=O)c1ccccc1C2=O,58*,48,17,3,0
CNC(=O)Cn1ncc2c(C)n(Cc3ccc(C)cc3)c(C)c2c1=O,17,-22,1,0,-16
O=C(NCc1ccc(F)cc1)c1c2c(nc3ccccc13)CCC2,77*,-55,17,-2,11
O=C(O)C1CC(c2ccc(F)cc2)=NO1 (stereo not given),63*,-29,2,-3,-8
CCC1Oc2ccc(C)cc2N(CC(=O)N(Cc2cccnc2)Cc2ccc(C)o2)C1=O (stereo not given),64*,71*,1,1,3
CCOC(=O)c1nc(C)sc1-c1ccnn1S(=O)(=O)c1ccc(C)cc1,0,69*,2,.,-1
O=C1/C(=C\c2cccnc2)Sc2ccccc21,19,-9,37,0,13
Cn1nc(-c2ccccc2)c(C(=O)NCC(=O)O)c1Cl,11,-8,2,-1,22
CN1CCN(CCCCOc2ccccc2C=O)CC1,14,56*,1,-3,62
CCOC(=O)COc1ccc(/C=C2/C(=O)NN(c3ccc(F)cc3)C2=O)cc1OC,.,.,5,.,.
CC(=O)/C(C#N)=C1\NC(=O)C(Cc2ccccc2Cl)S1 (stereo not given),13,28,15,1,74*
COc1ccccc1C(=O)Nc1ccnn1C1CCN(C)CC1,.,.,0,.,.
O=C(O)CCCN1C(=O)/C(=C/c2ccc(-c3nc4ccccc4s3)o2)SC1=S,102*,53*,16,11,-1
N#CC(C(=O)NC1CCCCC1)c1nc2ccccc2nc1N1CCN(c2ccccc2F)CC1 (stereo not given),2,-17,-10,0,-3
COc1cccc(NC(=O)Cc2c(O)c3ccccc3[nH]c2=O)c1,8,-64,-1,-2,-10
O=C(CCN1C(=O)/C(=C/c2ccccc2F)SC1=S)NCCCN1CCOCC1,.,.,8,.,.
Cc1ccc2[nH]c(C(=O)N3CCN(c4cccc(Cl)c4)CC3)cc2c1,.,.,6,.,.

# Assay outcomes deposited in PubChem BioAssay by several laboratories.
